Assay results taken from PubChem BioAssay AID1626 (SRMLSC, 2009).
About 2,000 (0.91%) of roughly 220,000 compounds were called active. Another 2% or so got no clear call; they are omitted. No stated cut-off is given here; in the data, inconclusive means inhibition above about 80% without an active follow-up result; inactive means below that; test concentration not stated here. These entries were drawn from the full list. Measured potencies and affinities stand elsewhere.

Assay: M. tuberculosis H37Rv growth inhibitors, H37Rv strain (AID 1626);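 further: bacteria incubated seven days before Alamar blue readout; 0% = bacteria only wells and 100% = bacteria with antibiotic wells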
Conditions: hits give high values, concentration not given here

SMILES	inhibition
O=C(Cn1c(=O)n(-c2ccccc2)c(=O)c2oc3ccccc3c21)Nc1ccccc1	-0.16% (inactive)
O=C1CC(=O)CC(c2ccccc2Cl)C1	-8.51% (inactive)
CCO[C@H]1OC(C(=O)O)=C[C@@H](C(C)(C)C)[C@@H]1CCCO	-7.81% (inactive)
NS(=O)(=O)c1ccc(C(=O)Nc2ccc(-c3nc4cccnc4s3)cc2)cc1	9.76% (inactive)
Cc1cc(C)c2c3c(cn2n1)c(=O)n(C)c(=O)n3C	4.42% (inactive)
O=C(CCCSc1nc2ccccc2[nH]1)NCc1ccccc1Cl	-0.81% (inactive)
Cc1cc2nc(CCl)cc(=O)n2[nH]1	2.54% (inactive)
COCCn1cnc2c1c(=O)n(CC(=O)OCC#N)c(=O)n2Cc1ccccc1	1.32% (inactive)
O=C(c1ccccc1)N1CCN(c2ccc([N+](=O)[O-])c(NCC3CCCO3)c2)CC1 (stereo unspecified)	3.59% (inactive)
O=C(COc1ccccc1)NC1CCCc2ccccc21 (stereo unspecified)	-1.62% (inactive)
O=C(O)CSCC(=O)NC1CCCc2ccccc21 (stereo unspecified)	0.52% (inactive)
Cc1cc(/C=C2/NC(=O)N(Cc3ccccc3F)C2=O)c(C)n1C(C)C	7.35% (inactive)
Cc1nn(C(=O)c2cccc([N+](=O)[O-])c2)c(C)c1Sc1ccccc1	0.41% (inactive)
Cc1ccc(OCc2nnc(SCC(=O)c3cccc([N+](=O)[O-])c3)n2C)cc1	3.44% (inactive)
COc1ccc(NC(=O)C2CCC(N3C(=O)C4C5C=CC(C5)C4C3=O)CC2)cc1 (stereo unspecified)	-14.2% (inactive)
CC(=O)c1ccc(NC(=O)COc2ccc3c(c2)OCO3)cc1	14% (inactive)
O=C(COc1cc(Cl)ccc1Cl)Nc1ccc2c(c1)CCC2	3.53% (inactive)
COc1cc(NC(=O)COc2ccc(-n3ccnc3)cc2)cc(OC)c1	54.1% (inactive)
O=C(COc1ccc2c(c1)CCC2)NCc1ccc(Cl)cc1	13.4% (inactive)
O=C(O)COCC(=O)Nc1ccc2c(c1)CCC2	-2.88% (inactive)
O=C(COc1ccc(-n2ccnc2)cc1)Nc1cccc(Cl)c1	3.18% (inactive)
O=C(COc1ccc(Cl)cc1)NCc1ccncc1	0.93% (inactive)
O=C(COc1ccc2ccccc2c1)Nc1ccc(Cc2ccncc2)cc1	11.6% (inactive)
Cc1ccc(/C=N/n2c(C)n[nH]c2=S)o1	-0.73% (inactive)

SMILES	inhibition
Cn1c(SCc2nc3ccccc3[nH]2)nnc1-c1cccnc1	-8.31% (inactive)
Brc1ccccc1-n1nnc(-c2ccnc3ccccc23)n1	-5.72% (inactive)
O=C(COc1cccc(Cl)c1Cl)Nc1ccc2c(c1)CCC2	-7.06% (inactive)
COC(=O)COc1cccc(NC(=O)c2ccccc2)c1	10.8% (inactive)
COc1ccc(OCC(=O)Nc2cccc(OC)c2)cc1	0.47% (inactive)
O=C(COc1ccc2c(c1)CCC2)NCc1cccc(Cl)c1	13.9% (inactive)
O=C(COC(=O)c1cncc(Br)c1)Nc1ccc2c(c1)OCO2	2.32% (inactive)
O=C(COC(=O)c1ccc(F)cc1F)Nc1ccc2[nH]c(=O)[nH]c2c1	0.74% (inactive)
CCCC(=O)Nc1ccc2oc(-c3ccncc3)nc2c1	0.51% (inactive)
Cc1c(Cl)cccc1NC(=O)Cn1c(-c2ccc(F)cc2)noc1=O	-3.42% (inactive)
Cc1c(O)c(S(=O)(=O)c2ccccc2)c(=O)n(-c2ccccc2)c1-c1ccccc1	-1.42% (inactive)
NNC(=S)Nc1ccc(S(=O)(=O)N2CCOCC2)cc1	-8.51% (inactive)
CCCOc1ccc(C(=O)Nc2nc(C)c(Cc3ccc4c(c3)OCO4)s2)cc1	2.21% (inactive)
Cc1nc(NC(=O)c2ccc(Cl)cc2)sc1Cc1ccc2c(c1)OCO2	-0.23% (inactive)
COc1cccc(C(=O)N(Cc2nc(-c3ccc(C)cc3)no2)C(C)C)c1	-3.98% (inactive)
COc1cc(/C=C/C(=O)OCC(=O)NC(=O)NC(C)C)cc(S(=O)(=O)N2CCc3ccccc32)c1OC	3.06% (inactive)
Cc1ccccc1CSCCNC(=O)Nc1ccccc1	-0.63% (inactive)
Cc1c2c(nc3ccccc13)OCC2	-16.5% (inactive)
Cc1c2c(nc3ccccc13)CCC(C(C)(C)C)C2 (stereo unspecified)	6.35% (inactive)
CCc1cccc(NC(=O)Cc2ccc([N+](=O)[O-])cc2)c1	58.6% (inactive)
Nc1c(C(=O)O)cnn1-c1ccc([N+](=O)[O-])cc1	-2.22% (inactive)
O=C(Cc1ccc([N+](=O)[O-])cc1)Nc1ccc(Cl)cc1	3.56% (inactive)
O=C(Nc1ccc([N+](=O)[O-])cc1)Nc1ccc(Cl)cc1F	9.88% (inactive)
O=C(c1ccc(F)cc1)N1CCN(C2CCC(c3ccccc3)CC2)CC1 (stereo unspecified)	5.5% (inactive)

SMILES	inhibition
CCOC(=O)c1ccc(NC(=O)CSc2nc(NC(=O)c3ccccc3)c3c(C)c(C)oc3n2)cc1	9.26% (inactive)
COc1cc(CCN2C(=O)N[C@@H](CCc3ccccc3)C(C(C)=O)=C2C)cc(OC)c1OC	-6.61% (inactive)
Oc1ccc(F)c2cccnc12	44.5% (inactive)
OCc1ccc(O)c2ncccc12	1.86% (inactive)
COCc1cc(CN2CCCC2)c(O)c2ncccc12	-1.29% (inactive)
Oc1ccc(CN2CCN(Cc3ccccc3)CC2)c2cccnc12	-2.63% (inactive)
CC(C)COCc1ccc(O)c2ncccc12	47.1% (inactive)
O=C(N/N=C/c1ccc(O)c2ncccc12)c1cccc(Br)c1	-4.1% (inactive)
CC(C)CC(c1nnnn1CC1CCCO1)N1CCN(Cc2ccc3c(c2)OCO3)CC1 (stereo unspecified)	0.16% (inactive)
CCN1C/C(=C/c2sccc2C)c2nc3ccccc3c(C(=O)O)c2C1	-0.78% (inactive)
Nc1nnnn1CC(=O)N/N=C/c1cc([N+](=O)[O-])ccc1Cl	-0.24% (inactive)
Cc1ccc(C(=O)COC(=O)CN2C(=O)C3C4CCC(C4)C3C2=O)cc1[N+](=O)[O-] (stereo unspecified)	19.5% (inactive)
Cc1ccc(CNC(=O)c2ccc(Cn3nc(C)c(Cl)c3C)o2)cc1	2.97% (inactive)
COc1ccc(NC(=O)CCN2CCOCC2)c(OC)c1	-3.47% (inactive)
COc1ccc(-c2nc3ccccc3c(=O)n2CCOc2ccccc2C)cc1	0.63% (inactive)
CC(C)c1cc(C(=O)O)c2ccccc2n1	-2.96% (inactive)
Brc1ccc(-c2cn3c(n2)CCc2ccc4cccnc4c2-3)cc1	-2.02% (inactive)
COc1ccc(-n2c(-c3ccc(Br)cc3)c[n+]3c2CCC3)cc1	2.38% (inactive)
COc1cc(/C=N/NC(=O)COc2cc(C)cc(C)c2)ccc1OS(=O)(=O)c1ccc(C)cc1	10.7% (inactive)
COc1ccc(CC(=O)Nc2ccc3c(c2)CCC3)cc1	9.72% (inactive)
CC(=O)Nc1ccc(NC(=O)COc2ccc3c(c2)CCC3)cc1	10.5% (inactive)
CCc1ccc(CN(C)CC(=O)Nc2ccc3c(c2)CCC3)cc1	48% (inactive)
COc1cccc(NC(=O)COc2ccc3c(c2)CCC3)c1	74.3% (inactive)
Cc1cc(C(=O)Cn2nc(C(=O)O)c3ccccc3c2=O)c(C)n1CCc1ccc(F)cc1	3.54% (inactive)

SMILES	inhibition
CC(C)OCCCNC(=O)Nc1cccc2ccccc12	-3.82% (inactive)
CCOC(=O)c1c(NC(=O)COc2cccc3c2CCN(C)C3=O)sc2c1CCC2	31.8% (inactive)
C/C(N)=C(/C#N)C(=O)COC(=O)c1ccccc1Oc1ccccc1	-2.05% (inactive)
O=C(Nc1ccc(N2CCN(C(=O)c3ccc(Cl)cc3)CC2)cc1)c1cc2ccccc2o1	-12.4% (inactive)
O=C(Nc1ccc(N2CCN(C(=O)c3ccc(Cl)cc3)CC2)cc1)c1ccc2c(c1)OCCO2	-4.15% (inactive)
O=C(Nc1ccc(N2CCN(C(=O)c3ccccc3)CC2)cc1)c1cc2ccccc2o1	9.58% (inactive)
O=C(Nc1ccc(N2CCN(C(=O)c3ccco3)CC2)cc1)c1ccccc1	7.16% (inactive)
O=C(Nc1ccc(N2CCN(C(=O)c3ccco3)CC2)cc1)c1ccco1	-0.76% (inactive)
O=C(Nc1ccc(N2CCN(C(=O)c3ccccc3)CC2)cc1)c1ccc(Br)o1	19.7% (inactive)
Cc1ccc(-c2nn(-c3ccccc3)cc2/C=C/C(=O)OCC(=O)NC2CC2)o1	6.54% (inactive)
Cc1cc(C)n(-c2ccc(C(=O)Nc3cccnc3Cl)cc2)n1	-2.86% (inactive)
CS(=O)(=O)N1CCc2cc(NC(=O)c3ccc(Cl)cc3Cl)ccc21	-3.19% (inactive)
COc1ccc(/C=N/NC(=O)C2C3CCCCC32)cc1OC (stereo unspecified)	1.66% (inactive)
CCOc1ccc(Br)cc1S(=O)(=O)Nc1ccc(C(=O)Nc2ccc(C)cc2)cc1	1.51% (inactive)
CN1C(C(=O)NCC2CC2)CC2Cn3c(nc4cc5ccccc5cc43)C21 (stereo unspecified)	-9.29% (inactive)
N#CC(Nc1ccccc1)c1ccccc1OCc1ccccc1 (stereo unspecified)	5.52% (inactive)
COc1ccccc1NC(C#N)c1ccccc1OCc1ccccc1 (stereo unspecified)	5.14% (inactive)
CC(=O)n1c2ccccc2c2c1c1ccccc1n2C	6.42% (inactive)
CC(C)OC(=O)CC1C(=O)NCCN1C(=S)NC(=O)c1ccccc1 (stereo unspecified)	3.87% (inactive)
Cc1ccc(C)n1-c1ccc(N2CCOCC2)c(Br)c1	4.43% (inactive)
COC(=O)c1ccc(C(=O)OC)c(NC(=O)CN2CCN(c3ccccc3OC)CC2)c1	72.2% (inactive)
COC(=O)c1ccc(C(=O)OC)c(NC(=O)CN2CCN(c3ccc(OC)cc3)CC2)c1	13.8% (inactive)
O=C1OCc2cc(N=Nc3c(O)[nH]c(=O)[nH]c3=O)ccc21	-9.19% (inactive)
COc1c(/C=N/NS(=O)(=O)c2ccc(C)cc2)c(CCN(C)C(C)=O)cc2c1OCO2	-0.76% (inactive)
